Results published in PubChem BioAssay (EPA / NIEHS).
Several values for one entry are separate records, joined by “and”; a condition that tells them apart may be missing. Equal values may be shown once. Inconclusive results are not listed. More than one record can exist for a structure, and the calls need not agree. Activity calls are given as the source filed them. The calls were made as follows, unless noted: active = hit-call score of the fitted dose curve at least 0.9, where 1 is the maximum; inactive = score below 0.9.

Columns and labels:
[1] = read-out: Interleukin 17A (IL17A), IL17A (gene 3605); test: BSK_BT_xIL17A: BioMAP Diversity Plus: BT Assay for Interleukin 17A (IL17A) Biomarker Activity (AID 2284229); conditions: primary human B cells with PBMC
Summary of the method: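 Luminex xMAP quantification of secreted IL-17A after 24 h chemical exposure of a primary human B cell/PBMC co-culture. Signal increases fitted relative to DMSO negative control.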

[2] = read-out: Tumor necrosis factor (Homo sapiens) (UniProt P01375); test: BSK_BT_xTNFa: BioMAP Diversity Plus: BT Assay for Tumor necrosis factor alpha (TNF-alpha) Biomarker Activity (AID 2284230); conditions: primary human B cells with PBMC
Summary of the method: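 Compounds were added to a B cell plus PBMC co-culture, and after 24 h secreted TNF-alpha was quantified with Luminex xMAP technology, with responses fitted upward from the DMSO control.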

[3] = read-out: Vascular cell adhesion molecule 1 (VCAM1), VCAM1 (gene 7412); test: BSK_MyoF_VCAM1: BioMAP Diversity Plus: MyoF Assay for Vascular cell adhesion molecule 1 (VCAM1) Biomarker Activity (AID 2284231); conditions: primary human lung fibroblasts
Summary of the method: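 ELISA readout of VCAM-1 on human lung fibroblast cultures 24 hours after dosing, analyzed for signal gain relative to DMSO. Overt cytotoxicity was checked by sulforhodamine B total-protein staining in parallel cultures.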

[4] = read-out: Interleukin 17F (IL17F), IL17F (gene 112744); test: BSK_BT_xIL17F: BioMAP Diversity Plus: BT Assay for Interleukin 17F (IL17F) Biomarker Activity (AID 2284243); conditions: primary human B cells with PBMC
Summary of the method: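 Human B cells co-cultured with PBMC; secreted IL-17F quantified by LumineX xMAP 24 hours after chemical dosing. Activity fitted in the positive direction against DMSO negative control as baseline.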

[5] = read-out: Actin alpha 1 (ACTA1), ACTA1 (gene 58); test: BSK_MyoF_ACTA1: BioMAP Diversity Plus: MyoF Assay for Actin alpha 1 (ACTA1) Biomarker Activity (AID 2284244); conditions: primary human lung fibroblasts
Summary of the method: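 MyoF fibroblast system (human lung); a-SMA quantified via ELISA at 24 h; DMSO-normalised, gain-of-signal endpoint.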

[6] = read-out: Basic fibroblast growth factor (bFGF), FGF2 (gene 2247); test: BSK_MyoF_bFGF: BioMAP Diversity Plus: MyoF Assay for Basic fibroblast growth factor (bFGF) Biomarker Activity (AID 2284246); conditions: primary human lung fibroblasts
Summary of the method: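 Fibroblasts from human lung, 24 h dosing. bFGF by ELISA; gain of signal over DMSO.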

[7] = read-out: Collagen IV, COL4A1 (gene 1282); test: BSK_MyoF_CollagenIV: BioMAP Diversity Plus: MyoF Assay for Collagen IV Biomarker Activity (AID 2284247); conditions: primary human lung fibroblasts
Summary of the method: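 Lung fibroblasts (human primary) treated with chemicals were assayed after 24 h for Collagen IV using an ELISA, with DMSO serving as negative control and baseline for a positive-direction fit.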

[8] = CCTE_Mundy_HCI_hNP1_Casp3_7: CCTE's Caspase-Glo 3/7 Assay in human neuroprogenitor cells for Apoptosis, Mundy Lab (AID 2284240)
Summary of the method: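 Luminescent caspase-3/7 readout, 26.5 h post-dose, in human neural progenitor cells from WA09 embryonic stem cells. Cells grew 40–44 h at 37 °C, 5% CO2 before chemical addition. Activity analysed as signal increase over DMSO baseline.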

[9] = read-out: Monokine induced gamma interferon (MIG), CXCL9 (gene 4283); test: BSK_KF3CT_MIG: BioMAP Diversity Plus: KF3CT Assay for Monokine induced gamma interferon (MIG) Biomarker Activity (AID 2284248); conditions: primary human keratinocytes with fibroblasts
Summary of the method: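 Parallel cultures were stained with SRB (560 nm) to check cytotoxicity. MIG was quantified by ELISA in a primary human skin keratinocyte/fibroblast co-culture 24 h post-dosing, with gain of signal fitted relative to DMSO.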

[10] = read-out: Vascular cell adhesion molecule 1 (VCAM1), VCAM1 (gene 7412); test: BSK_BF4T_VCAM1: BioMAP Diversity Plus: BF4T Assay for Vascular cell adhesion molecule 1 (VCAM1) Biomarker Activity (AID 2284249); conditions: primary human bronchial epithelial cells with fibroblasts
Summary of the method: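 Cell-surface VCAM-1 quantified by ELISA after 24 h chemical exposure of human bronchial epithelial/dermal fibroblast co-cultures, with SRB staining in parallel wells for cytotoxicity; DMSO baseline, positive-direction fitting.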

[11] = read-out: Plasminogen activator inhibitor-1 (PAI1), SERPINE1 (gene 5054); test: BSK_KF3CT_PAI1: BioMAP Diversity Plus: KF3CT Assay for Plasminogen activator inhibitor-1 (PAI1) Biomarker Activity (AID 2284252); conditions: primary human keratinocytes with fibroblasts
Summary of the method: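 In this co-culture of primary human keratinocytes and foreskin fibroblasts, PAI-1 was measured by ELISA at 24 h and fitted upward from DMSO.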

[12] = read-out: Monocyte Chemoattractant Protein-1 (MCP1), CCL2 (gene 6347); test: BSK_IMphg_MCP1: BioMAP Diversity Plus: IMphg Assay for Monocyte Chemoattractant Protein-1 (MCP1) Biomarker Activity (AID 2284253); conditions: primary human endothelial cells with macrophages
Summary of the method: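 ELISA readout of MCP-1 at 24 hours in IMphg co-cultures of venular endothelial cells and macrophages, normalised to DMSO; parallel cultures stained with sulforhodamine B for overt cytotoxicity.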

[13] = read-out: Interleukin-8 (IL8), CXCL8 (gene 3576); test: BSK_KF3CT_IL8: BioMAP Diversity Plus: KF3CT Assay for Interleukin-8 (IL8) Biomarker Activity (AID 2284254); conditions: primary human keratinocytes with fibroblasts
Summary of the method: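 IL-8 by ELISA in primary human skin co-culture (keratinocytes plus fibroblasts) 24 h post-dose, DMSO as baseline. Cytotoxicity assessed in parallel by sulforhodamine B total-protein staining.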

[14] = TAMU_PeakParms_SingleDonor1434_QT: Texas A&M University (TAMU) 1.5-hr Human Induced Pluripotent Stem Cell (iPSC)-derived Cardiomyocytes Calcium (Ca+2) Flux Assay for Cardiotoxicity: QT (decay-rise ratio) (AID 2284235; active = hit-call score of the fitted dose curve at least 0.9, where 1 is the maximum)
Summary of the method: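 Decay/rise ratio of calcium-flux fluorescence scored after 90 min exposure (37C) of donor 1434 iPSC cardiomyocytes to 0.2–100 uM (0.5% DMSO). Beat-cessation and severe-notch points removed; POD is EC05, a 5% rise over DMSO.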

[15] = CCTE_Mundy_HCI_Cortical_NOG_BPCount: CCTE's Neurite Outgrowth Assay in rat cortical cells for Branch Point Count, Mundy Lab (AID 2284237);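 as to AC50: branch points counted about two days after chemical exposure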
Summary of the method: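 Measured 50.33 h after dosing, this morphology endpoint uses rat primary cortical cultures labelled for betaIII-tubulin. Branch points are quantified by high-content imaging, with DMSO as negative control and baseline.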

[16] = CCTE_Mundy_HCI_hNP1_CellTiter: CCTE's Cell Titer-Glo 2 Assay in human neuroprogenitor cells for Viability, Mundy Lab (AID 2284241; active = hit-call score of the fitted dose curve at least 0.9, where 1 is the maximum;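 as to AC50: a hit is a drop in ATP luminescence versus DMSO meaning reduced viability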)
Summary of the method: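 Viability read as luminescent ATP content (CellTiter-Glo, 30 min room temperature) twenty-four hours after dosing, relative to DMSO. Cells: WA09-derived hNP1 neuroprogenitors on poly-L-ornithine/laminin, plated 40 to 44 hours before chemical.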

[17] = CCTE_Mundy_HCI_Cortical_Synap_Neur_Matur_NeuronCount: CCTE's Synaptogenesis and Neurite Maturation Assay in rat cortical cells for Neuron Count, Mundy Lab (AID 2284242; active = hit-call score of the fitted dose curve at least 0.9, where 1 is the maximum;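 also: hits reduce neuron count versus DMSO baseline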)
Summary of the method: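 Measured at DIV 12: fluorescently labelled neurons (Hoechst nuclei, MAP2) in rat primary cortical cultures, counted by high-content imaging. AraC suppressed glia from DIV 5; DMSO served as negative control.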

[18] = UKN2_HCS_IMR90_cell_viability: Viability Assessment in the University of Konstanz (UKN) Leist Lab Neural Crest Cell Migration Assay in human induced IMR90 Pluripotent Stem Cells (UKN2) (AID 2284233);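 also: cells exposed to compound for 24 h after a 24 h migration phase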
Summary of the method: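 Viability read as calcein-AM fluorescence by high-content imaging, Hoechst co-stain, 30 min. Human iPSC (IMR90) neural crest cells had migrated 24 h into stopper-defined gaps before 24 h chemical exposure. Fitted bidirectionally relative to DMSO.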

[19] = CCTE_Mundy_HCI_Cortical_NOG_NeuronCount: CCTE's Neurite Outgrowth Assay in rat cortical cells for Neuron Count, Mundy Lab (AID 2284236; active = hit-call score of the fitted dose curve at least 0.9, where 1 is the maximum;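 also: neurons counted by imaging betaIII-tubulin and Hoechst stained cortical cells; cells exposed to compound for about 48 hours before fixation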)
Summary of the method: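 Read-out: neuron number by high-content imaging of betaIII-tubulin (Alexa Fluor-488) and Hoechst-labelled rat primary cortical cells.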

Measured: AC50

Tumor necrosis factor (Homo sapiens), sequence (P01375 whole entry, looked up): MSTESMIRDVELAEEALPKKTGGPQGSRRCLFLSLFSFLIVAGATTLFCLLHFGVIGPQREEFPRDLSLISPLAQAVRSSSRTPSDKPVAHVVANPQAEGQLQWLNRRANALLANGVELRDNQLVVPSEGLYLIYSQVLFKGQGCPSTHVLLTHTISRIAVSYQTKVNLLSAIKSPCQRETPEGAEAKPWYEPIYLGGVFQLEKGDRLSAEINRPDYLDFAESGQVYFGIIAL

N#Cc1cc([N+](=O)[O-])ccc1N
inactive: [1] | [2] | [3] | [4] | [5] | [6] | [7]

CCCCOCCOP(=O)(OCCOCCCC)OCCOCCCC
active: [2] 15 nM
inactive: [1] | [3] | [4] | [5] | [6] | [7]

COP(=O)(O)OC
inactive: [1] | [2] | [3] | [4] | [5] | [6] | [7]

OCC(F)(F)OC(F)(F)C(F)(F)OC(F)(F)C(F)(F)OC(F)(F)F
inactive: [1] | [8] | [6] | [7] | [10] | [12]
active: [1] 49.2 µM | [2] 50.4 µM and 30 µM | [3] 54.7 µM and 40.5 µM | [4] 30 µM and 22.2 µM | [5] 18.3 µM and 11.5 µM | [9] 58.5 µM and 45.8 µM | [11] 43.8 µM and 44 µM | [12] 45.6 µM | [13] 46.5 µM and 50.9 µM

O=P(Oc1ccccc1)(Oc1ccccc1)Oc1ccccc1
inactive: [14]

CCOc1ccc(C(C)(C)COCc2cccc(Oc3ccccc3)c2)cc1
inactive: [15] | [8] | [16]
active: [17] 15 µM

CO/N=C(/C(=O)OC)c1ccccc1COc1ccccc1C
active: [18] 9.92 µM | [19] 13.4 µM | [15] 14.2 µM | [8] 33.2 µM | [16] 82.5 µM | [17] 2.98 µM

COP(N)(=S)OC
inactive: [1] | [2] | [3] | [4] | [5] | [6] | [7]

OCC(F)(F)OC(F)(F)C(F)(F)OC(F)(F)CO
not listed: [8] | [14] | [15] | [16] | [17] | [18] | [19]
inactive: all other assays above

O=P1(N(CCCl)CCCl)NCCCO1 (stereo unspecified)
inactive: [19] | [15] | [8] | [16]

CC(O)C(F)(F)C(F)(F)F (stereo unspecified)
not listed: [8] | [14] | [15] | [16] | [17] | [18] | [19]
inactive: all other assays above

Cc1c([N+](=O)[O-])cc2c(c1[N+](=O)[O-])C(C)(C)CC2(C)C
active: [2] 29500 nM | [3] 6.96 µM | [4] 20 µM | [7] 5.8 µM
inactive: [1] | [5] | [6]

COC(=O)C(F)(F)C(F)(F)OC(F)(C(F)(F)F)C(F)(F)OC(F)=C(F)F (stereo unspecified)
not listed: [8] | [14] | [15] | [16] | [17] | [18] | [19]
inactive: all other assays above
